From PubChem BioAssay (Tox21)
Records with an inconclusive call do not appear. A call without a number means that no potency is given here. The source made the active and inactive calls. The call rests on the fitted dose curve; in most records, active means well fitted cell-killing curve with a large enough effect in the repeat runs; inconclusive means weak or mixed curves, or effect the other way; inactive means flat fitted curve, though single readings scatter.

What was measured:
[1] = cAMP Responsive Elements (CRE) small molecule antagonists, cell-based qHTS assay: qHTS cell viability counter screen (AID 2060913); conditions: CRE-bla HEK293T viability, CellTiter-Glo luminescence, 5 h; series mostly up to 92.4 µM; further: nearly all actives have a fitted effect of over 40% in size
In short: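 Cytotoxicity read in the same wells as the CRE-bla HEK293T antagonist assay: after 3 h compound with 0.25 uM NKH477 final and 2 h beta-lactamase substrate, CellTiter-Glo luminescence measured.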

[2] = cAMP Responsive Elements (CRE) small molecule agonists, cell-based qHTS assay: qHTS cell viability counter screen (AID 2060914); conditions: CRE-bla HEK293T viability, CellTiter-Glo luminescence, 5 h; series mostly up to 92.4 µM; further: nearly all actives have a fitted effect of over 50% in size
In short: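 Cytotoxicity was measured as ATP luminescence (CellTiter-Glo, 30 min at room temperature) in the same wells as the CRE-bla FRET read-out. HEK293T CRE-bla cells had 3 h compound exposure at 37C/5% CO2.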
Potency means the concentration at half of the fitted maximal effect.

Compound: Cc1ccc(C(C)C)cc1O
- Potency [1]: inactive
- Potency [2]: inactive

Compound: O=C(O)c1ccc2c(c1)C(=O)OC2=O
- Potency [1]: inactive
- Potency [2]: inactive

Compound: CC(=O)Nc1ccc(OC(=O)c2ccccc2OC(C)=O)cc1
- Potency [1]: inactive
- Potency [2]: inactive

Compound: CC(C[N+](C)(C)C)OC(N)=O (centres undefined)
- Potency [1]: inactive
- Potency [2]: inactive

Compound: O=C(/C=C/c1ccccc1)OCc1ccccc1
- Potency [1]: inactive
- Potency [2]: inactive

Compound: CCOC(=N)CC(=O)OCC
- Potency [1]: inactive
- Potency [2]: inactive

Compound: O=C1C(N(CO)C(=O)NCO)N(CO)C(=O)N1CO (centres undefined)
- Potency [1]: inactive
- Potency [2]: inactive

Compound: O=[N+]([O-])c1ccccc1Nc1ccccc1
- Potency [1]: inactive
- Potency [2]: inactive

Compound: CC(C)Cc1ccc(CC(=O)O)cc1
- Potency [1]: inactive
- Potency [2]: inactive

Compound: Cn1cccc1
- Potency [1]: inactive
- Potency [2]: inactive

Compound: C=CCN1C[C@H](C(=O)N(CCCN(C)C)C(=O)NCC)C[C@@H]2c3cccc4[nH]cc(c34)C[C@H]21
- Potency [1]: inactive
- Potency [2]: inactive

Compound: NC(N)=O
- Potency [1]: inactive
- Potency [2]: inactive

Compound: CCCOc1ccc(C(=O)OCCN(CC)CC)cc1N
- Potency [1]: inactive
- Potency [2]: inactive

Compound: CCCCCCCCC(=O)OCC
- Potency [1]: inactive
- Potency [2]: inactive

Compound: CC1OC(=O)C(C)OC1=O (centres undefined)
- Potency [1]: inactive
- Potency [2]: inactive

Compound: CCCCCC=CCC=CCCCCCCCC(=O)OCC
- Potency [1]: inactive
- Potency [2]: inactive

Compound: C=C(C)C1CC=C(C)C(O)C1 (centres undefined)
- Potency [1]: inactive
- Potency [2]: inactive

Compound: CCCCC(CC)COC(=O)COc1ccc(Cl)cc1Cl (centres undefined)
- Potency [1]: inactive
- Potency [2]: inactive

Compound: CCCCCCCCCCn1cc[n+](CCCCCCCCCC)c1C
- Potency [1]: 24.4 µM (active)
- Potency [2]: 48.6 µM (active)

Compound: O=C1c2ccccc2CCc2ccccc21
- Potency [1]: inactive
- Potency [2]: inactive

Compound: OB(O)O
- Potency [1]: inactive
- Potency [2]: inactive

Compound: C[C@H](CCC(=O)O)[C@H]1CC[C@H]2[C@@H]3[C@H](O)C[C@@H]4C[C@H](O)CC[C@]4(C)[C@H]3CC[C@]12C
- Potency [1]: inactive
- Potency [2]: inactive
